Assay outcomes (PubChem BioAssay)
KB-3-1 cytotox: KB-3-1 parental cell cytotoxicity; KB-3-1 viability, CellTiter-Glo ATP luminescence, 72 h; Potency, µM (doses to about 46.1 µM), usual class: cytotoxic; hit rate 1.4% among 400,000; AID 1347075; note: % is set by controls: 0 for no effect and ±100 for the full control effect; nearly all actives have a fitted effect of over 60% in size
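Parental KB-3-1 viability, qHTS format: 72 h compound exposure, 37 °C; CellTiter-Glo; media-only wells and DMSO plates as controls; concentration-effect fits on corrected data.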
MCF10A rereplic: induces DNA re-replication in MCF 10a normal breast cells; MCF 10A DNA re-replication, Hoechst nuclear intensity, 48 h; hit rate 2.9% among 350,000; Potency, µM (series often up to 46.1 µM), without a hit: at the highest dose activity, positive = re-replication, usual class: activators; note: % of control where 0% means no effect; nearly all actives have a fitted effect of over 50% in size
ELG1 DNA repair: ELG1-dependent DNA repair inhibition; HEK293T ELG1-luciferase reporter, luminescence, 16 h; DNA damage induced by 5-fluorouridine; Potency, µM (doses to about 46.1 µM), without a hit: at the top dose activity change, negative = inhibition, most hits filed as inhibitors; hit rate 2.3% among 330,000; note: % is set by controls: 0 for no effect and ±100 for the full control effect; nearly all actives have a fitted effect of over 55% in size
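Luminescence from the luciferase reporter, measured 30 min after ONE-Glo reagent at room temperature, was the read-out. Beforehand, 2,000 cells per well were exposed for 16 hr at 37 °C to 5-fluorouridine together with compound or vehicle.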
SW480 rerep: DNA re-replication induction in SW480 cells; SW480 DNA re-replication, Hoechst DNA content imaging, 48 h; Potency, µM (highest dose often 46.1 µM), without a hit: top-dose re-replication activation, most hits filed as activators; hit rate 1.8% among 340,000; note: % of control where 0% means no effect; nearly all actives have a fitted effect of over 55% in size
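Per well, 250 cells were exposed to pinned compound for 48 hr. Nuclear DNA was visualised with Hoechst (40 min, 37 C) and total object intensity recorded by fluorescence scanning.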
KB-V1 MDR tox: kills drug-selected multidrug resistant KB-V1 cells; KB-V1 MDR cells viability, CellTiter-Glo, 72 h; Potency, µM (titrated, usually from 46.1 µM), hits mostly cytotoxic; hit rate 3.4% among 400,000; note: % is set by controls: 0 for no effect and ±100 for the full control effect; nearly all actives have a fitted effect of over 60% in size
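Cytotoxicity toward P-gp-expressing KB-V1 cells was determined as loss of CellTiter-Glo luminescence after 72 h at 37 degrees C. Compounds were tested in quantitative HTS format across a concentration range, with curves fitted to normalized data.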
Numbers without * were called inactive; i = inactive; ? = inconclusive; / = no result shown; [ ] = another dose, or the depositor's remark. The list is not random: actives were taken first. Their share in the collection is about 8.1%. Calls come from the whole dose curve; as a rule, active = well fitted curve in the direction sought with a large enough effect; inconclusive = small, poorly fitted or top-dose-only effect, or another doubt; inactive = no such curve, though single readings can be large; an effect the other way counts as inactive or inconclusive. Potency is the fitted concentration of half-maximal effect.

SMILES	KB-3-1 cytotox	MCF10A rereplic	ELG1 DNA repair	SW480 rerep	KB-V1 MDR tox
Cc1ccc(S(=O)(=O)C=CS(=O)(=O)c2ccc(C)cc2)cc1	?	/	/	/	i
O=[N+]([O-])c1cc(S(=O)(=O)Nc2ccc(Cl)cc2)ccc1N/N=C/c1ccncc1	i	4.11µM*	11.3%	4.4%	i
CCOc1cc(N2CCOCC2)c(OCC)cc1NC(=O)CCS(=O)(=O)c1ccc(Cl)cc1	i	15.6%	?	-3.4%	i
CCC(C)(C)n1nnnc1C(c1cc2cc(OC)ccc2[nH]c1=O)N1CCc2ccccc21 (stereo unspecified)	?	-0.9%	-7.3%	6.6%	18.4µM*
CCN(CC)S(=O)(=O)c1ccc(NC(=O)C2CCCN(C(=O)c3ccc(Cl)cc3)C2)cc1 (stereo unspecified)	i	?	18.4µM*	11.5%	?
O=C(Nc1cccc(-c2cnc3ccccc3n2)c1)c1cccc(NC(=O)c2ccco2)c1	?	14.6µM*	10.3µM*	3.4%	?
COc1ccc(C)cc1-n1nnc(-c2nc(-c3ccccc3Cl)no2)c1N	i	/	/	/	i
CCOC(=O)CN(C(=O)CSc1nnc2c(n1)[nH]c1c(C)cc(C)cc12)c1ccccc1	/	/	16.4µM*	/	/
COc1ccc(NC(=O)c2c(C)oc3ccc(O)c(CN4CCCCCC4)c23)cc1Cl	?	/	/	/	i
Cc1cc(NC(=O)/C=C/c2cccc(F)c2)n(-c2nc3ccccc3[nH]2)n1	?	16.4µM*	?	?	?
COc1ccc(Br)c(C(=O)Nc2cccc(S(=O)(=O)N3CCOCC3)c2)c1	i	-5.2%	-4.5%	-14.3%	i
CC(=O)c1c(C)n(CC(=O)NCc2ccc3c(c2)OCO3)c2ccccc12	16.4µM*	?	?	?	2.91µM*
Cc1cc(F)ccc1NC(=O)C1CCN(C(=O)Nc2ccccc2)CC1	i	?	-2.2%	-62.1%	i
COc1ccc(NS(=O)(=O)c2cc(NC(=O)c3ccc(F)cc3)ccc2OC)cc1	i	0.2%	?	0.9%	?
COc1cccc(/C=C2/Sc3ccc(C(=O)NCCN4CCCCCC4)cc3NC2=O)c1	i	20.6µM*	?	?	i
CC(CN(C)C)CN1c2ccccc2Sc2ccccc21 (stereo unspecified)	i	-9.2%	1.6%	-20.0%	18.4µM*
Cn1c(NNC(=O)c2cccc3ccccc23)cc(=O)n(C)c1=O	i	-0.6%	8.3%	-3.0%	i
COc1ccc(OC)c(-c2nnc3n2N=C(c2ccc(OC(F)F)c(OCC4CC4)c2)CS3)c1	5.8µM*	?	11.6µM*	?	?
COc1cc(-c2nnc3n(CCc4ccccc4)c(=O)c4ccccc4n23)cc(OC)c1OC	i	?	20.6µM*	5.2%	i
CCc1cc2ccc(OC)cc2nc1SCC(=O)NNC(=O)c1ccco1	i	16.0%	-13.6%	-2.5%	i
Clc1ccc(C(Cn2ccnc2)OCc2c(Cl)cccc2Cl)c(Cl)c1 (stereo unspecified)	i	4.61µM*	0.5%	?	?
O=C(Nc1ccnn1C1CCN(Cc2ccccc2F)CC1)C1CCCC1	/	-1.1%	11.9%	15.1%	/
Cc1ccc(C2=NN(S(C)(=O)=O)C(c3ccc4c(c3)OCO4)C2)cc1 (stereo unspecified)	i	10.8%	?	2.7%	?
COC(=O)[C@@]1(Cc2ccc(F)cc2)[C@H]2c3cc(C(=O)N4CCCC4)n(Cc4ccc(C)c(F)c4F)c3C[C@H]2CN1C(=O)c1ccccc1	?	/	/	/	23.1µM*
CCN(CC(=O)Nc1ccc(NC(C)=O)cc1)C(=O)C1CC1	i	/	/	/	i
SMILES	KB-3-1 cytotox	MCF10A rereplic	ELG1 DNA repair	SW480 rerep	KB-V1 MDR tox
CCN(CC)C(=O)c1ccc(C(=O)c2ccccc2)cc1	i	3.0%	?	-7.4%	i
Oc1ccc(-c2nc(-c3ccc(F)cc3)c(-c3ccncc3)[nH]2)cc1	?	9.6%	0.4%	3.55µM*	i
COc1cc(Br)cc(CN2CCN(C/C=C/c3ccccc3)CC2)c1O	i	21.2%	?	2.0%	i
CCOc1cc(CNc2ccc3c(c2)OCCO3)cc(Br)c1OC	1.64µM*	1.64µM*	17.3%	7.31µM*	2.06µM*
S=C(NCCCc1cnc[nH]1)NCCCN(CCc1ccc(Cl)cc1)c1ccc(Br)cn1	i	/	/	/	i
O=c1c(S(=O)(=O)c2ccccc2)cn(Cc2ccc(F)cc2)c2cc(N3CCCCC3)c(F)cc12	i	/	/	/	i
CCCCn1c(N)c(N(CC(C)C)C(=O)c2cnccn2)c(=O)[nH]c1=O	i	-3.2%	-3.8%	18.4µM*	i
CC(Sc1n[nH]c(-c2cccs2)n1)C(=O)N1CCCC1 (stereo unspecified)	i	-20.8%	-5.8%	4.8%	i
O=C(NCc1ccc(-c2nc3ccccc3s2)cc1)c1ccco1	i	4.7%	?	-66.2%	23.1µM*
CC(C)(C)N1C(=O)c2ccccc2NC(=O)C1C(=O)NCc1ccco1 (stereo unspecified)	i	/	/	/	i
C=CCCN(C(CC(C)C)C(=O)OC)S(=O)(=O)c1ccccc1Br (stereo unspecified)	i	?	-6.7%	-1.7%[9.22 µM]	i
CSCCC(NC(=O)COc1ccccc1)C(=O)NC1CCC(C)CC1 (stereo unspecified)	i	14.2%	5.7%	-1.7%	8.2µM*
CC(C)Cn1c(N)c(C(=O)COC(=O)c2ccc3c(c2)OCCO3)c(=O)n(C)c1=O	?	5.3%	7.08µM*	-9.5%	i
O=C(NCc1ccco1)C1CCCCC1	i	9.1%	-2.7%	-9.5%	i
Cc1ccc2cc(C3CC(c4ccco4)=NN3S(=O)(=O)c3ccccc3)c(Cl)nc2c1 (stereo unspecified)	?	3.8%	-3.2%	13.1%	i
Cc1c(C(=O)Nc2ccccc2)sc2nc(-c3cc4ccccc4oc3=O)[nH]c(=O)c12	i	/	/	/	i
CC(Nc1nc(-c2ccc(F)cc2)cs1)c1nc2cc(Cl)c(N3CCCCC3)cc2n1CCCO (stereo unspecified)	?	20.6µM*	/	?	?
COc1cc2[nH]c(=S)nc(NCCc3ccc(C)cc3)c2cc1OC	i	23.1µM*	-29.1%	?	i
COCCNC(=O)c1cccc(OC2CCN(Cc3ccccc3OCCO)CC2)c1	i	5.0%	1.6%	0.0%	i
O=S(=O)(/C=C/C=C/S(=O)(=O)c1ccccc1)c1ccccc1	6.51µM*	?	/	?	i
CCOCCCn1c(=N)c(C(N)=S)cc2c(=O)n3cccc(C)c3nc21	?	?	?	?	16.4µM*
